Experimental data from ChEMBL document CHEMBL4808148, “HDAC6 screening dataset using tau-based substrate in an enzymatic assay yields selective inhibitors and activators” (2021).
In all, about 5,600 compounds went through this assay and about 390 (7%) showed an effect of 50% or more. The list comes from a sample in which strong results are over-represented; it also holds similar structures and randomly drawn compounds. Starred links: 1 amine or outer side, 2 acyl side, 3 side chain; linkers in the order of their positions; H or OH if unused. Positions of bridges follow the written chain, without caps; N, C: chain ends. Non-standard residues stand in square brackets, D forms with d. Residues, ends and D or L forms follow the SMILES beside them. dTrp(2-Me) = Cc1[nH]c2ccccc2c1C[C@@H](N)C(=O)O; X5 = O=C(CCC[*:2])[*:1]

These compounds were tested against T1, Protein deacetylase HDAC6 (Homo sapiens) (UniProt Q9UBN7). Settings: at 10 µM.
T1 sequence (whole entry): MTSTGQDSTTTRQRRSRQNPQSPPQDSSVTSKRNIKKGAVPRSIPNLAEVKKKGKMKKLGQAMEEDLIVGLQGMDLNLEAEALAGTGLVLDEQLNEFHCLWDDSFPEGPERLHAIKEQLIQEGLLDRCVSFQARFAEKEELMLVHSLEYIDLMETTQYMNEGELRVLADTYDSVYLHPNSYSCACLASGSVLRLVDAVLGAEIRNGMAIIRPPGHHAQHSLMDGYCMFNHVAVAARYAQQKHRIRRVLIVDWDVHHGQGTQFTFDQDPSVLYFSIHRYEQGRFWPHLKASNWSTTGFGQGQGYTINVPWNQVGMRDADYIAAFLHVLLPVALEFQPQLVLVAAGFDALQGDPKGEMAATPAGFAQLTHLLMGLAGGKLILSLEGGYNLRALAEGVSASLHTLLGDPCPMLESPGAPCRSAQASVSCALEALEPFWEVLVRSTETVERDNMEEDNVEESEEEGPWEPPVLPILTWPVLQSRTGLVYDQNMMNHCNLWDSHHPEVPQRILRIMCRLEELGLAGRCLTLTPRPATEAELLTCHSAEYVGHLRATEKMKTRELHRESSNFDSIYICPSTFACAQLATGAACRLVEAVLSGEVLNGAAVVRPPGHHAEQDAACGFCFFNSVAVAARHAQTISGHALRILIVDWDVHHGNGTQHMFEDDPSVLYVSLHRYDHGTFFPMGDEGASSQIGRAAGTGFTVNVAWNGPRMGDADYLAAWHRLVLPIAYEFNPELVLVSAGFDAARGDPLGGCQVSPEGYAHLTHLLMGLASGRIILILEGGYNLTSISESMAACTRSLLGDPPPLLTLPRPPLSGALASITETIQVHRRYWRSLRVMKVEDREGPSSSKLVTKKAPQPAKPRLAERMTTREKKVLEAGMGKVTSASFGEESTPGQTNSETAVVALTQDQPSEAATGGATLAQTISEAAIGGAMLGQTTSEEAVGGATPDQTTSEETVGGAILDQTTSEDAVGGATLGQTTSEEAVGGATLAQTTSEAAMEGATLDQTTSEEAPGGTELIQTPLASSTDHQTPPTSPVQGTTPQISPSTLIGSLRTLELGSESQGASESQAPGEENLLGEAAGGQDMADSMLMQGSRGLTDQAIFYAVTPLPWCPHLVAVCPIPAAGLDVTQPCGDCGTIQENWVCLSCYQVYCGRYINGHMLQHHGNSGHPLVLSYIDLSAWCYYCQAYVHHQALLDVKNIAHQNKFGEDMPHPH

Row | SMILES | inhibition
1 | Cc1csc2c(N[C@@H](C)CN3CCN(S(=O)(=O)c4ccc(Cl)c(Cl)c4)CC3)ncnc12 | 7.29%
2 | COc1ccc2c(c1)-c1nn(CCCN(C)C)c3ccc([N+](=O)[O-])c(c13)N2 | 9.03%
3 | O=[N+]([O-])c1cc2nc(O)c(O)nc2cc1[N+](=O)[O-] | -5.28%
4 | CN(C)CCCN1c2ccccc2CCc2ccc(Cl)cc21 | 7.48%
5 | CC(C)C(=O)c1ccc(O)c(O)c1 | -4.84%
6 | O=C(Nc1ccc(Cl)cc1)Nc1cccc(-c2cccc(N3CCCC3)n2)c1 | 20.6%
7 | Cc1[nH]c2ccccc2c1C[C@@H](NC(=O)[C@@H](N)Cc1c[nH]cn1)C(=O)N[C@@H](C)C(=O)N[C@@H](Cc1c[nH]c2ccccc12)C(=O)N[C@H](Cc1ccccc1)C(=O)N[C@@H](CCCCN)C(N)=O (H-H[dTrp(2-Me)]AW[dF]K-NH2) | -0.06%
8 | Cc1coc2c1C(=O)C(=O)c1c-2ccc2c1CCCC2(C)C | 42%
9 | CC(C)OC(=O)c1cc2c(OCC(O)CNC(C)(C)C)cccc2[nH]1 (stereo not drawn) | 17%
10 | Cc1ccc(N2CCN(CCC3NC(=O)c4ccccc43)CC2)cc1C (stereo not drawn) | 0.62%
11 | COc1cc(C[C@@H](CO)[C@H](CO)Cc2ccc(O)c(OC)c2)ccc1O | 21.1%
12 | Cn1cnc([N+](=O)[O-])c1Sc1ncnc2[nH]cnc12 | 12.8%
13 | CN1C(=O)/C(=C2/C(=O)Nc3ccccc32)c2ccccc21 | 32.9%
14 | CC(=O)Nc1cccc(Nc2ncnc(N3CCC(OCc4ccc(OC(F)(F)F)cc4)CC3)n2)c1C | 22.4%
15 | NC(=O)C[C@H](N)C(=O)O | 16.2%
16 | Nc1nc2cc(-c3ccc4ncc(C(=O)N5CCOCC5)n4c3)ccc2o1 | 17.8%
17 | COC(=O)CC1CC(c2ccc(O)cc2)=NO1 (stereo not drawn) | 96.7%
18 | Cc1ccc(-c2ncc[nH]2)cc1NC(=O)c1ccc(OCc2ccccn2)cc1 | 21.3%
19 | O=C(Nc1ccc(OC(F)(F)F)cc1)c1sccc1NCc1ccnc2ccccc12 | 18.5%
20 | CCCN(C/C=C/I)C1CCc2cccc(O)c2C1 (stereo not drawn) | 14.4%
21 | Oc1nc(O)c2nc(O)[nH]c2n1 | 12.1%

Row | SMILES | inhibition
22 | CC(C)(CCCCCCCCCCC(C)(C)CC(=O)O)CC(=O)O | -0.28%
23 | CCOC1O[C@H]([C@@H](COCc2ccccc2)OCc2ccccc2)[C@H](OCc2ccccc2)[C@H]1O (stereo partly drawn) | 29.1%
24 | CCCCOc1ccc(C(=O)Nc2ccc(F)cc2F)cc1 | 69.8%
25 | NC(C(=O)O)c1cc(O)cc(O)c1 (stereo not drawn) | 9.39%
26 | COc1ccc(Nc2ncnc3ccc(OC)cc23)cc1 | 27.1%
27 | CC(C)NC(=O)N1CC[C@H](NC2=Nc3cc(F)ccc3N(CC(F)F)c3ccc(Cl)cc32)C1 | 29.2%
28 | O=C(/C=C/c1cccnc1)NCCCCC1CCN(C(=O)c2ccccc2)CC1 | -0.26%
29 | c1coc(-c2nnc3sc(C4CCCCC4)nn23)c1 | -6.78%
30 | NCCNc1ccc(NCCN)c2c1C(=O)c1ccncc1C2=O | 98.7%
31 | Cc1c(-c2ccccc2)oc2c(C(=O)OCCN3CCCCC3)cccc2c1=O | 11.8%
32 | O=C(O)c1ccccc1 | -0.18%
33 | CC[C@H](C)[C@@H]1NC(=O)[C@H](Cc2ccc(OC)cc2)NC(=O)CCCSC[C@@H](C(=O)N2CCC[C@H]2C(=O)N[C@@H](CC(C)C)C(=O)NCC(N)=O)NC(=O)[C@H](CC(N)=O)NC(=O)[C@H](CCC(N)=O)NC1=O (Y(Me)IQNCPLG-NH2; linker N-5 via X5) | 11%
34 | c1ccc2c(Oc3nc(Nc4ccc(N5CCOCC5)cc4)c4ncn(C5CCCCC5)c4n3)cccc2c1 | 2.11%
35 | CCNC(=O)N1CCN(CCCC(c2ccc(F)cc2)c2ccc(F)cc2)CC1 | -5.99%
36 | O=C(O)c1ccc(/C=C2/SC(=S)N(c3cccc(C(F)(F)F)c3)C2=O)cc1 | 4.63%
37 | COc1ccc([C@@H]2CC(=O)c3c(O)cc(O[C@@H]4O[C@H](CO[C@@H]5O[C@@H](C)[C@H](O)[C@@H](O)[C@H]5O)[C@@H](O)[C@H](O)[C@H]4O)cc3O2)cc1O | 14.3%
38 | Cc1cc(OI)c(C(C)C)cc1-c1cc(C(C)C)c(OI)cc1C | 7.55%
39 | CCOC(=O)c1c(O)nc2cccc3c2c1-c1ccccc1C3=O | 41.8%
40 | CC#CCOC(=O)c1c(C)nc2sc3c(c2c1N)CCC(O)C3 (stereo not drawn) | 72.4%
41 | COc1ccc(/C=C/C(=O)O)cc1 | -4.93%
42 | CCc1nc(-c2cccc(C)c2)c(-c2ccnc(NC(=O)c3ccccc3)c2)s1 | 15.3%

Row | SMILES | inhibition
43 | O=c1c(O[C@@H]2O[C@H](CO)[C@H](O)[C@H](O)[C@H]2O)c(-c2ccc(O)c(O)c2)oc2cc(O)cc(O)c12 | 28.9%
44 | CC(=O)SCC(Cc1ccccc1)C(=O)NCC(=O)OCc1ccccc1 (stereo not drawn) | 3.61%
45 | CCOc1ccc(-n2c(C(C)N(Cc3cccnc3)C(=O)Cc3ccc(OC(F)(F)F)cc3)nc3ncccc3c2=O)cc1 (racemic) | 6.86%
46 | OCCNCCCOc1cccc(Cl)c1Cl | 15.6%
47 | Cc1ccc(-c2cn3c4c(sc3n2)CCCC4)cc1 | 98%
48 | NC(=O)C1=CN([C@@H]2O[C@H](COP(=O)(O)OP(=O)(O)OC[C@H]3O[C@@H](n4cnc5c(N)ncnc54)[C@H](O)[C@@H]3O)[C@@H](O)[C@H]2O)C=CC1 | 4.98%
49 | Cc1ccc2c(c1)C(=O)[C@]1(O)CCN(c3ccccc3)C1=N2 | -8.19%
50 | O=C(/C=C/c1ccc(O)c(O)c1)OCCc1ccccc1 | 80.7%
51 | O=C(Nc1cccc2cccnc12)c1ccc(N2C(=O)[C@@H]3[C@H](C2=O)[C@@H]2C=C[C@H]3C2)cc1 | 56.2%
52 | CC(C)=CCOc1ccc(/C=C/C(=O)c2ccc(OCC=C(C)C)cc2OCC(=O)O)cc1 | -0.94%
53 | O=C(N/N=C/c1ccccc1O)c1ccccc1O | 98.6%
54 | C[n+]1ccccc1C=NO | 0.38%
55 | CN1CCCN=C1/C=C/c1cccc(O)c1 | 74.1%
56 | O=C(O)[C@@H]1C[C@@H](O)CN1 | 16.1%
57 | N#Cc1ccncn1 | 5.74%
58 | COc1ccc(Nc2nccc(NCCO)n2)cc1 | 37.2%
59 | Fc1ccc(CNc2ncnc3ccc(F)cc23)cc1 | -3.85%
60 | CNc1nc(NCc2ccc(NS(C)(=O)=O)cc2Cl)cc(-c2ccccn2)n1 | 13.6%
61 | O=C(Nc1ccc(Cl)nc1)c1ccc(Cl)cc1 | 27.1%
62 | CC(C(=O)O)c1ccc(N2Cc3ccccc3C2=O)cc1 (stereo not drawn) | 94.7%
63 | CCCC(=O)O[C@]1(C(=O)CO)CCC2[C@@H]3CCC4=CC(=O)CC[C@]4(C)C3[C@@H](O)C[C@@]21C (stereo partly drawn) | 13.5%
